Experimental data as given in PMC12136788.
Substitutions are numbered along the chain they refer to. Whole data set: some 5,800 sequences, median “enrichment r” near 0.54, cut for the highest 2% near 16. For the sample, the highest values were picked, then their nearest neighbours and some sequences at random.

B1: ENSG00000198856:stop:overlap|stop_codon|ENSG00000198856|stop_codon|NA|stop_codon (ssRNA)
RNA: GGGAGUUCUACAGUCCGACGAUCUGAGUUUUUUCAUGGCUAGAGUAUUCAUGAGAAUGAAACUGCCGGGCUAUCUGAUGGGUUAGAGUGCCUUUGAGAAGAAAUCAGUGGAUACUGGAUUUGCUCCUGUCAAUGAAGUUUUAACAACAGAGGAUUGAGCAUCA
B2: chr12:98549999:98550103:+|3pUTR|ENSG00000120802|unk|total|mutant (ssRNA)
RNA: GGGAGUUCUACAGUCCGACGAUCUGUUUCCCAUACUGUUUUCAGCCUUUUGUUUAUAAUCCGAAAUUGUGAGAAGCUUCAUUCCGUGUUUAAAAAUGUGGGGAGAUAAAUCAGACUUAACAUGUAUGUAAGAUCAAUUCACUUCAACAGAGGAUUGAGCAUCA
B3: chr12:104760787:104760888:+|3pUTR|ENSG00000171310|unk|FALSE|unique (ssRNA)
RNA: GGGAGUUCUACAGUCCGACGAUCUUCUUUUCUAAUGGCAUUGAAACUUUAAAAAAAAUGGAUUCAACUGUUUUUGCAGAAUGUAGAAAGUAUUCUGUGUCCUUGGUUAAAGAAAUCCACUUGUGAAGUGUGCCUGGAAAAUGACAACAGAGGAUUGAGCAUCA
B4: chr12:909583:909684:+|3pUTR|ENSG00000060237|unk|FALSE|bound_elsewhere (ssRNA)
RNA: GGGAGUUCUACAGUCCGACGAUCUAGCUCUGUCCUUUACUUAUUGAGACACUUUAACUUUUUCCUUUGUAUUUCCAUUGUAUUAGAUAAAUAAAUGUGAAUGUAAAAUUGUAUAAAUUACUGUACUUGAAUACUUCUGUUUCCCAACAGAGGAUUGAGCAUCA
B5: chr8:100287602:100287712:-|CDS|ENSG00000034677|unk|total|mutant (ssRNA)
RNA: GGGAGUUCUACAGUCCGACGAUCUGUGUGGAUUGCUUACGACAAUAUUUAAGGACCGAAAUCUCUGAAAGCAGAGUUAAUAUCCGUUGCCCAGAAUGUACUGAACGGUUUAAUCCCCAUGAUAUUCGCUUGAUAUUAAGUGAUCAACAGAGGAUUGAGCAUCA
B6: ENSG00000064393:stop:overlap|stop_codon|ENSG00000064393|stop_codon|NA|stop_codon (ssRNA)
RNA: GGGAGUUCUACAGUCCGACGAUCUCUCCCUGGAGAGUGGUUUUCCUGCUUUUCUGCUGCUAGAAAUGUUGCUGUAUGGGAGCUAGUACAAUAGAAAGUGCCCAGUGACUGCAGGCGACCCUUACCGAGGAUUUUAUUCAAGUACAACAGAGGAUUGAGCAUCA
B7: chr12:104760787:104760888:+|3pUTR|ENSG00000171310|unk|total|mutant (ssRNA)
RNA: B3 RNA with U83C, A84C
B8: chr1:150220393:150220494:-|3pUTR|ENSG00000143401|msi1_unk|FALSE|overlapping (ssRNA)
RNA: GGGAGUUCUACAGUCCGACGAUCAUUGUAUGUAGAGAAAAAUUUUCAUUGACUCCCAUUGUGGAAUUCCCUAGCAAUUUAUUUAGACUUAAUUUUUUAAAUUCAAGCUUACUGUAUUAGUCAUUUUUAGCCCAUAAUUAAAACCAACAGAGGAUUGAGCAUCA
B9: chr1:150220393:150220494:-|3pUTR|ENSG00000143401|msi1_unk|total|mutant (ssRNA)
RNA: B8 RNA with U32C, A33C, U71C, A72C, U83C, A84C, U117C, A118C, U127C, A128C
B10: chr12:98549999:98550103:+|3pUTR|ENSG00000120802|unk|FALSE|unique (ssRNA)
RNA: B2 RNA with C60U, C61A, C83U, C84A
B11: chr2:167954955:167954998:-|3pUTR|ENSG00000198648|msi1_unk|FALSE|overlapping (ssRNA)
RNA: GGGAGUUCUACAGUCCGACGAUCGUUGUAUUUAGAAAUUAAUAUACUUAUAAAAUUAAGAUUUAUUAGCCAAACUUGAAUUCUAGUUUUAAAACUGACUGUGAAUUUUAUUUUUCAUAUAUUUAUGCAUUACACACCUUAGCUCAACAGAGGAUUGAGCAUCA
B12: chr8:100287602:100287712:-|CDS|ENSG00000034677|unk|FALSE|unique (ssRNA)
RNA: B5 RNA with C55U, C56A, C83U, C84A
B13: ENSG00000087460:stop:overlap|stop_codon|ENSG00000087460|stop_codon|NA|stop_codon (ssRNA)
RNA: GGGAGUUCUACAGUCCGACGAUCGAGGCGCCUUCGGCUCGGGCCAUGGCGCCCGGCGCCGGGGGCGCGAGGAGCGGCUCAUCUAGUCAGACCCCCCACCCCGCCACCGCCACCAGACACCACCAUCGCUGUGUAGUGUGCUGGCAACAGAGGAUUGAGCAUCA
B14: chr1:45693489:45693605:+|CDS|ENSG00000159596|unk|FALSE|unique (ssRNA)
RNA: GGGAGUUCUACAGUCCGACGAUCAAUCCCCUUCGUUGCUCCACCACUGGUCAUGCUGAUGACAAAAACUUAUAUUCCCAUAUUAGCUUUUACUCAGAUGGCUUAUGGAGCCAGUUUCCUAUCUUUCUUGGGUGGGAUCAGAUGCAACAGAGGAUUGAGCAUCA
B15: chr1:17067390:17067767:-|3pUTR|ENSG00000117115|msi1|total|mutant (ssRNA)
RNA: GGGAGUUCUACAGUCCGACGAUCCCCAACAUGCAAAGCCCACAUUUAAAGGCCAGCCUCUGCCCCUUCAGUGAUGCGCUCUUCCGAAAUGCCAGUCCACUAUAUUCAGAAAUCCGCAGGGCACAAAACUUCCAGCAAGUCACUCAACAGAGGAUUGAGCAUCA
B16: chr10:32033860:32033975:-|CDS|ENSG00000170759|unk|total|mutant (ssRNA)
RNA: GGGAGUUCUACAGUCCGACGAUCCACAGUGGAUAAAGAUAUUACUCUUACCAAUGAUAAACCAGCAACCGCAAUUGGAGUUACCGGAAAUUUUACUGAUGCUGAAAGAAGAAAGUGUGAAGAAGAAAUUGCUAAAUUAUACAACAACAGAGGAUUGAGCAUCA
B17: chr5:171862525:171862626:-|3pUTR|ENSG00000072803|msi1|total|mutant (ssRNA)
RNA: GGGAGUUCUACAGUCCGACGAUCGACAGUGCAUGGAAAGGACGUUGGCAUCCAAUUGGCACUCCUUCUCCCUUAUUCAAUAUCCGGUUUGAUUUGCCCUUCGCCAUUGUUUCCAAAGAUCAAGGAAUGUCAAUAACAUUUUAACAACAGAGGAUUGAGCAUCA
B18: ENSG00000124766:be:win_751|CDS|ENSG00000124766|bound_else_gene|NA|bound_elsewhere_windowed (ssRNA)
RNA: GGGAGUUCUACAGUCCGACGAUCGGCGCCGCCGCCGACCACCACUCGCUGUACAAGGCGCGGACUCCCAGCGCCUCGGCCUCCGCCUCCUCGGCAGCCUCGGCCUCCGCAGCGCUCGCGGCCCCGGGCAAGCACCUGGCGGAGCAACAGAGGAUUGAGCAUCA
B19: chr18:35263486:35263657:-|CDS|ENSG00000186814|control|control|control (ssRNA)
RNA: GGGAGUUCUACAGUCCGACGAUCGGAAAUGACAUCCACAGGAGCACUGAAGUCUCUGUCUCUGAAUAGCCCGGUGCAGCCCUUAGAGAACCAGUGCAAGACUGAGACUCAGGAGUCCCAGGCUUUCCAGGAGAGAGGUGAGAACAACAGAGGAUUGAGCAUCA
B20: chr4:138169334:138169435:-|3pUTR|ENSG00000151012|msi1|total|mutant (ssRNA)
RNA: GGGAGUUCUACAGUCCGACGAUCCCAUUUCACGCAGAAAAAAAGUCAGCCAGUAAUUAAGAAAAAAAGUGAUGGAGAUUAAGCCGUAUUUUGGCUUAUUUUCCGGACUCAUCAUGAGAAGACACAGUUCCUUUAAUCAGGAAACAACAGAGGAUUGAGCAUCA
B21: chr4:138169334:138169435:-|3pUTR|ENSG00000151012|msi1|FALSE|unique (ssRNA)
RNA: B20 RNA with C83U, C84A, C102U, C103A
B22: chr17:5489330:5489445:+|CDS|ENSG00000167842|unk|FALSE|unique (ssRNA)
RNA: GGGAGUUCUACAGUCCGACGAUCACGUUGACUUUCUUUGAUGAGCUUCAUAAUGUUGGCAGAGAUCAUGGGACUAGUGAUUUUAGGGAGAGUUUAGUAUCCCUGGUUCAGAACUCCAGAAAACUACAGAACAUUAGAGACAAUCAACAGAGGAUUGAGCAUCA
B23: chr13:79312715:79312816:-|3pUTR|ENSG00000139746|unk|FALSE|unique (ssRNA)
RNA: GGGAGUUCUACAGUCCGACGAUCCCUUGUGAUUUAUUAUAAUGUAGCAGCAUACUUAUAAAAGUGGUCUGUGCUGAGUCAGAUAGAGAGCCCAGCCCAUUAGAAACACAUCAUAAUUUAAGAAUAUGAUGCAGAAUGCCCUUACAACAGAGGAUUGAGCAUCA
B24: chrX:155122998:155123099:+|3pUTR|ENSG00000185515|unk|FALSE|unique (ssRNA)
RNA: GGGAGUUCUACAGUCCGACGAUCCUACAUACACACAAAUGAAUGCAUGUAAAAUCUGGUGAUACUGAAUAAAGUCUGUGGUCUAGAUAGCAGUAUAAUAUUAUUGUCAAUGUCUUGGAUGUGAAGUUGUGCUAUAGUUACAAACAACAGAGGAUUGAGCAUCA
B25: chr13:79312715:79312816:-|3pUTR|ENSG00000139746|unk|total|mutant (ssRNA)
RNA: B23 RNA with U44C, A45C, U83C, A84C, U100C, A101C

target: MSI1 full-length (mouse, UniProt Q61474 1-362); test: nsRBNS (natural sequence RNA bind-n-seq); RBNS binding buffer (assumed for nsRBNS): 25 mM Tris pH 7.5, 150 mM KCl, 3 mM MgCl2, 0.01% Triton X-100, 500 ug/ml BSA, 20 U/ml SUPERase-In, 4 C; UNK is unkempt and MSI1 is Musashi-1; names of the RNAs are library labels; protein concentration not given here; high values mean tight binding
Sequence (Q61474 whole entry): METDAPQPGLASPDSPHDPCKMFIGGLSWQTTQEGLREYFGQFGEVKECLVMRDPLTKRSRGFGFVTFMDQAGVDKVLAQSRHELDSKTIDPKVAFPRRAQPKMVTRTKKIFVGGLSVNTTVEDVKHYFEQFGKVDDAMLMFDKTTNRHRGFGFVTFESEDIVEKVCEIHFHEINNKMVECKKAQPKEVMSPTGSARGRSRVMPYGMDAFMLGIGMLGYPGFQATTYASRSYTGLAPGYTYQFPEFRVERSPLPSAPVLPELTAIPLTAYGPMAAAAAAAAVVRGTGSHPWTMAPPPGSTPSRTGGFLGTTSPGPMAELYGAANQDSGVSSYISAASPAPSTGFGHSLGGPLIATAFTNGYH

Binder	binding signal [enrichment R]
B1	16.4
B2	0.426
B3	0.433
B4	13.1
B5	0.307
B6	0.605
B7	0.231
B8	61.8
B9	2.27
B10	27.3
B11	9.9
B12	22.4
B13	0.204
B14	0.499
B15	0.72
B16	0.675
B17	0.579
B18	0.389
B19	0.496
B20	0.883
B21	19.3
B22	1.88
B23	17.8
B24	2.09
B25	1.96
